# Laboratory results reported in PubChem BioAssay AID1508601 (ICCB-Longwood Screening Facility, Harvard Medical School, 2020).
# Several values for one entry are separate records, joined by “and”; a condition that tells them apart may be missing. Identical values can stand only once. In all, about 5,700 compounds went through this assay and about 85 (1%) were called active. No stated cut-off is given here; in the data, active means p53-positive nuclei above about 36% (passing the limit was not always enough); inactive means the rest. Only a selection was taken, and actives are over-represented in it overall.
# Columns and labels:
# [1] = nuclear p53 accumulation, HPV+ cells – imaging, p53-positive nuclei imaging, 24 h, 48 h (AID 1508601); conditions: 24/48 h
# [2] = molecular target: Cellular tumor antigen p53 (Homo sapiens) (UniProt P04637); experiment: as above; conditions: 24/48 h, stronger effect = higher value
# Chain of Cellular tumor antigen p53 (Homo sapiens) (P04637 whole entry, looked up): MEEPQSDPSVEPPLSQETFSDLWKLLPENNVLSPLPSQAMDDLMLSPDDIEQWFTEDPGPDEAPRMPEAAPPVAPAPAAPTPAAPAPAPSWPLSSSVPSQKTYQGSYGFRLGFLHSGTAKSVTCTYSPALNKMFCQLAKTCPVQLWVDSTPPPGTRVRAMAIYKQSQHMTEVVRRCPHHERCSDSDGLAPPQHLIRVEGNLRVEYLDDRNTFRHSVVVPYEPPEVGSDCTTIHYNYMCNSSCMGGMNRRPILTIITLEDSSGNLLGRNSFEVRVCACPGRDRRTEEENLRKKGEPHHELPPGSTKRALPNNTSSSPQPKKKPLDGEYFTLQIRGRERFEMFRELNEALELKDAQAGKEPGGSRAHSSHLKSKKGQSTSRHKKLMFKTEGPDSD
# [3] = measured here: cell number at 24 h, Library stock concentration: 80 uM
# [4] = measured here: cell number at 24 h, Library stock concentration: 400 uM
# [5] = measured here: cell number at 24 h, Library stock concentration: 2 mM
# [6] = measured here: cell number at 24 h, Library stock concentration: 3.33 mM
# [7] = measured here: cell number at 24 h, Library stock concentration: 10 mM
# [8] = measured here: cell number at 48 h, Library stock concentration: 80 uM
# [9] = measured here: cell number at 48 h, Library stock concentration: 400 uM
# [10] = measured here: cell number at 48 h, Library stock concentration: 2 mM
# [11] = measured here: cell number at 48 h, Library stock concentration: 3.33 mM
# [12] = measured here: cell number at 48 h, Library stock concentration: 10 mM
# [13] = Library stock concentration: 80 uM
# [14] = Library stock concentration: 400 uM
# [15] = Library stock concentration: 2 mM
# [16] = Library stock concentration: 3.33 mM
# [17] = Library stock concentration: 10 mM
# [18] = measured here: p53 positive nuclei at 24 h, Library stock concentration: 80 uM
# [19] = measured here: p53 positive nuclei at 24 h, Library stock concentration: 400 uM
# [20] = measured here: p53 positive nuclei at 24 h, Library stock concentration: 2 mM
# [21] = measured here: p53 positive nuclei at 24 h, Library stock concentration: 3.33 mM
# [22] = measured here: p53 positive nuclei at 24 h, Library stock concentration: 10 mM
structure (smiles),measurement,setting,value
CC(C)CC(=O)Nc1n[nH]c2c1CN(C(=O)C1CCN(C)CC1)C2(C)C,"nuclei count, normalised",[1]; [3],90.1%
same,"nuclei count, normalised",[1]; [4],79.8%
same,"nuclei count, normalised",[1]; [5],61%
same,"nuclei count, normalised",[1]; [6],45.9%
same,"nuclei count, normalised",[1]; [7],39.3%
same,"nuclei count, normalised",[1]; [8],91.5%
same,"nuclei count, normalised",[1]; [9],71.9%
same,"nuclei count, normalised",[1]; [10],44.9%
same,"nuclei count, normalised",[1]; [11],31.6%
same,"nuclei count, normalised",[1]; [12],23.2%
same,"p53-positive nuclei, normalised",[2]; [13],-0.0742% (inactive)
same,"p53-positive nuclei, normalised",[2]; [14],0.409% (inactive)
same,"p53-positive nuclei, normalised",[2]; [15],5.57% (inactive)
same,"p53-positive nuclei, normalised",[2]; [16],45.4% (inactive)
same,"p53-positive nuclei, normalised",[2]; [17],3.79% (inactive)
same,"p53-positive nuclei, normalised",[2]; [18],-0.129%
same,"p53-positive nuclei, normalised",[2]; [19],0.453%
same,"p53-positive nuclei, normalised",[2]; [20],0.779%
same,"p53-positive nuclei, normalised",[2]; [21],13.5%
same,"p53-positive nuclei, normalised",[2]; [22],0.472%
Cc1nc(Nc2n[nH]c3c2CN(C(=O)NC(CN(C)C)c2ccccc2)C3(C)C)c2sccc2n1 (centres undefined),"nuclei count, normalised","[1]; measured here: cell number at 24 h, Library stock concentration: 46 uM",105%
same,"nuclei count, normalised",[1]; [3],95.1%
same,"nuclei count, normalised","[1]; measured here: cell number at 24 h, Library stock concentration: 278 uM",96.3%
same,"nuclei count, normalised",[1]; [4],85.6%
same,"nuclei count, normalised","[1]; measured here: cell number at 24 h, Library stock concentration: 1.67 mM",75.5%
same,"nuclei count, normalised",[1]; [5],66.2%
same,"nuclei count, normalised",[1]; [6],47.2%
same,"nuclei count, normalised",[1]; [7],45.2% and 45.1%
same,"nuclei count, normalised","[1]; measured here: cell number at 48 h, Library stock concentration: 46 uM",108%
same,"nuclei count, normalised",[1]; [8],96.4%
same,"nuclei count, normalised","[1]; measured here: cell number at 48 h, Library stock concentration: 278 uM",99.1%
same,"nuclei count, normalised",[1]; [9],92.2%
same,"nuclei count, normalised","[1]; measured here: cell number at 48 h, Library stock concentration: 1.67 mM",72.1%
same,"nuclei count, normalised",[1]; [10],63.4%
same,"nuclei count, normalised",[1]; [11],37.3%
same,"nuclei count, normalised",[1]; [12],32.4% and 35.1%
same,"p53-positive nuclei, normalised",[2]; Library stock concentration: 46 uM,-0.184% (inactive)
same,"p53-positive nuclei, normalised",[2]; [13],-0.159% (inactive)
same,"p53-positive nuclei, normalised",[2]; Library stock concentration: 278 uM,-0.101% (inactive)
same,"p53-positive nuclei, normalised",[2]; [14],-0.117% (inactive)
same,"p53-positive nuclei, normalised",[2]; Library stock concentration: 1.67 mM,0.691% (inactive)
same,"p53-positive nuclei, normalised",[2]; [15],2.71% (inactive)
same,"p53-positive nuclei, normalised",[2]; [16],69.1% (active)
same,"p53-positive nuclei, normalised",[2]; [17],18.9% (inactive) and 1.61% (inactive)
same,"p53-positive nuclei, normalised","[2]; measured here: p53 positive nuclei at 24 h, Library stock concentration: 46 uM",0.116%
same,"p53-positive nuclei, normalised",[2]; [18],-0.151%
same,"p53-positive nuclei, normalised","[2]; measured here: p53 positive nuclei at 24 h, Library stock concentration: 278 uM",-0.0682%
same,"p53-positive nuclei, normalised",[2]; [19],0.0839%
same,"p53-positive nuclei, normalised","[2]; measured here: p53 positive nuclei at 24 h, Library stock concentration: 1.67 mM",1.31%
same,"p53-positive nuclei, normalised",[2]; [20],2.05%
same,"p53-positive nuclei, normalised",[2]; [21],6.89%
same,"p53-positive nuclei, normalised",[2]; [22],1.74% and 0.752%
CCC(=O)O[C@@]1(C(=O)CCl)C(C)C[C@H]2[C@@H]3CC(F)C4=CC(=O)C=C[C@]4(C)[C@]3(F)C(O)C[C@@]21C (some centres undefined),"nuclei count, normalised",[1]; [6],104%
same,"nuclei count, normalised",[1]; [11],97.5%
same,"p53-positive nuclei, normalised",[2]; [16],-0.166% (inactive)
same,"p53-positive nuclei, normalised",[2]; [21],-0.278%
CCCCCOC(=O)Nc1nc(=O)n(C2OC(C)C(O)C2O)cc1F (centres undefined),"nuclei count, normalised",[1]; [6],99.3%
same,"nuclei count, normalised",[1]; [11],102%
same,"p53-positive nuclei, normalised",[2]; [16],-0.587% (inactive)
same,"p53-positive nuclei, normalised",[2]; [21],-0.329%
CCN(CC)Cc1ccc2cc(COC(=O)Nc3ccc(C(=O)NO)cc3)ccc2c1,"nuclei count, normalised",[1]; [6],39.9%
same,"nuclei count, normalised",[1]; [11],22.6%
same,"p53-positive nuclei, normalised",[2]; [16],95.7% (active)
same,"p53-positive nuclei, normalised",[2]; [21],67.1%
CCCCN(Cc1ccc(C(=O)NO)cc1)C(=O)Nc1ccccc1,"nuclei count, normalised",[1]; [3],103%
same,"nuclei count, normalised",[1]; [4],99.5%
same,"nuclei count, normalised",[1]; [5],114%
same,"nuclei count, normalised",[1]; [6],118%
same,"nuclei count, normalised",[1]; [7],74.8%
same,"nuclei count, normalised",[1]; [8],109%
same,"nuclei count, normalised",[1]; [9],101%
same,"nuclei count, normalised",[1]; [10],99.5%
same,"nuclei count, normalised",[1]; [11],90.2%
same,"nuclei count, normalised",[1]; [12],67.8%
same,"p53-positive nuclei, normalised",[2]; [13],-0.143% (inactive)
same,"p53-positive nuclei, normalised",[2]; [14],0.163% (inactive)
same,"p53-positive nuclei, normalised",[2]; [15],0.295% (inactive)
same,"p53-positive nuclei, normalised",[2]; [16],0.281% (inactive)
same,"p53-positive nuclei, normalised",[2]; [17],5.72% (inactive)
same,"p53-positive nuclei, normalised",[2]; [18],-0.0551%
same,"p53-positive nuclei, normalised",[2]; [19],-0.12%
same,"p53-positive nuclei, normalised",[2]; [20],0.226%
same,"p53-positive nuclei, normalised",[2]; [21],0.149%
same,"p53-positive nuclei, normalised",[2]; [22],13.7%
COc1ccc(Cn2ccc3ccc(C(=O)NO)cc32)cc1,"nuclei count, normalised",[1]; [3],107%
same,"nuclei count, normalised",[1]; [4],107%
same,"nuclei count, normalised",[1]; [5],105%
same,"nuclei count, normalised",[1]; [6],105%
same,"nuclei count, normalised",[1]; [7],101%
same,"nuclei count, normalised",[1]; [8],107%
same,"nuclei count, normalised",[1]; [9],99.6%
same,"nuclei count, normalised",[1]; [10],98.8%
same,"nuclei count, normalised",[1]; [11],88.9%
same,"nuclei count, normalised",[1]; [12],95.1%
same,"p53-positive nuclei, normalised",[2]; [13],-0.106% (inactive)
same,"p53-positive nuclei, normalised",[2]; [14],-0.0148% (inactive)
same,"p53-positive nuclei, normalised",[2]; [15],-0.164% (inactive)
same,"p53-positive nuclei, normalised",[2]; [16],0.097% (inactive)
same,"p53-positive nuclei, normalised",[2]; [17],-0.0788% (inactive)
same,"p53-positive nuclei, normalised",[2]; [18],-0.0424%
same,"p53-positive nuclei, normalised",[2]; [19],-0.00427%
same,"p53-positive nuclei, normalised",[2]; [20],0.00889%
same,"p53-positive nuclei, normalised",[2]; [21],-0.209%
same,"p53-positive nuclei, normalised",[2]; [22],0.0845%
